# SARS PLP yeast: qHTS of Yeast-based Assay for SARS-CoV PLP | S. cerevisiae expressing SARS-CoV PLpro, growth rescue | Potency, µM (series often up to 32.9 µM), for the others: at the highest dose activity, positive = growth rescue, hits mostly activators | hit rate 0.19% among 330,000; calls by dose curve; further: 0% is about no effect; nearly all actives have a fitted effect of over 55% in size
# Pf growth 96h: Primary qHTS for delayed death inhibitors of the malarial parasite plastid, 96 hour incubation; hit rate 6.9% among 320,000; P. falciparum luciferase reporter growth, 96 h; Potency, µM (doses to about 28.7 µM), without a hit: top-dose activity change, negative = inhibition, most hits filed as inhibitors; further: on the % scale 0 is the no-effect control and ±100 the full control effect
#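 Erythrocytes infected with luciferase-expressing P. falciparum were dispensed at 2% hematocrit and 0.05% parasitemia (final), then incubated with compounds 96 hours at 37 C in 5% CO2. Luminescence after detection reagent addition reported growth.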
# Sm TGR block: qHTS Assay for the Inhibitors of Schistosoma Mansoni Peroxiredoxins; purified TGR, DTNB reduction, TNB absorbance 405 nm; Potency, µM (titrated, usually from 114 µM), for inactives: at the highest dose activity change, negative = inhibition, hits mostly inhibitors; hit rate 3% among 360,000; further: on the % scale 0 is the no-effect control and ±100 the full control effect; nearly all actives have a fitted effect of over 60% in size
#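 Kinetic colorimetric format: TGR-catalysed, NADPH-driven DTNB reduction monitored via TNB absorbance. Enzyme dispensed at 20 nM; compound exposure 15 min at room temperature before reaction start.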
# Pf growth 48h: Primary qHTS for delayed death inhibitors of the malarial parasite plastid, 48 hour incubation. P. falciparum luciferase growth in erythrocytes, 48 h. Potency, µM (series often up to 28.7 µM), for the others: top-dose activity change, negative = inhibition, most hits filed as inhibitors. hit rate 5.9% among 310,000; further: on the % scale 0 is the no-effect control and ±100 the full control effect
#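 Parasite viability was followed by luminescence of a genomically integrated firefly luciferase. Cultures held 0.1% parasitemia at 2% hematocrit (final), incubated under 5% CO2 at 37 C.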
# Numbers without * were called inactive; u = inconclusive; x = not tested or not shown. Rows were chosen to be rich in hits. Some 12% of all compounds tested hit in one or more screens of this group. Unless noted, the call rests on the fitted dose curve; in most records, active means well fitted curve in the direction sought with a large enough effect; inconclusive means small, poorly fitted or top-dose-only effect, or another doubt; inactive means no such curve, though single readings can be large; an effect the other way counts as inactive or inconclusive. Potency means the concentration at half of the fitted maximal effect.
SMILES,SARS PLP yeast,Pf growth 96h,Sm TGR block,Pf growth 48h
CCN(CC)CCCN(C(=O)c1ccccc1F)c1nc(-c2ccc(OC)cc2)cs1,8%,-30%,-24%,4.1µM*
COc1cccc(CNC(=O)COc2ccc(C(=O)c3ccccc3)cc2)c1,0%,30%,1%,19%
CC(CNC(=O)Cn1ccc2cc(S(=O)(=O)N3CCCCC3)ccc21)c1ccccc1 (configuration not stated),x,x,8%,x
COc1ccc(F)cc1C(=O)C1CCCN(Cc2c[nH]c3ccccc23)C1 (configuration not stated),0%,13µM*,-32%,u
CCOc1ccc(C(CCc2ccccc2)NC(=O)c2ccccc2)cc1OCC (configuration not stated),-7%,x,-5%,4.7µM*
O=S(=O)(/N=C(/Nc1cccc2ccccc12)c1ccccc1)c1ccc(Br)cc1,u,4.1µM*,2%,13%
CCCCOC(=O)C1=C(C)NC(=O)NC1c1ccccc1 (configuration not stated),-3%,8.3µM*,9%,6%
CCOC(=O)C1=NOC2C(=O)N(c3ccc(Cl)cc3Cl)C(=O)C12 (configuration not stated),0%,-6%,3.5µM*,28%
O=C(NCc1ccco1)C1CCCN(S(=O)(=O)c2ccc(Br)cc2)C1 (configuration not stated),1%,15µM*,u,-15%
COc1cc2[nH]c(=O)n(CCCC(=O)NCc3ccccc3Cl)c(=O)c2cc1OC,x,x,-1%,x
Nc1ccc(Br)cc1C(=O)O,-10%,u,3%,-2%
CN(C(=O)CN1C(=O)c2ccccc2S1(=O)=O)C1CCCCC1,1%,x,x,x
Cc1ccc(Sc2ccc(N3CCCC(C(=O)Nc4ccc(Br)cc4)C3)nn2)cc1 (configuration not stated),x,x,0%,x
O=S(=O)(Nc1ccc(Br)cn1)c1ccc(Cl)s1,-15%,34%,-34%,8%
CCCCNC(=O)C(c1ccc(-c2ccccc2)cc1)N(CCN1CCOCC1)C(=O)CCCCCN1C(=O)NC(c2ccc([N+](=O)[O-])cc2)C(C(=O)OCc2ccccc2)=C1C (configuration not stated),1%,3.3µM*,6%,1.3µM*
Cc1ccc(CNC(=O)CN2CCCN(Cc3ccc(F)cc3)S2(=O)=O)cc1,x,x,-3%,x
NC(CSCc1cccc(Br)c1)C(=O)O (configuration not stated),-4%,-18%,40µM*,17%
CCc1cc(=O)oc2c3c(cc(OCC(=O)NCc4ccccn4)c12)OC(C)(C)CC3,-9%,u,10%,u
CC(C)c1cnc2c(c1SCC(=O)Nc1cccc([N+](=O)[O-])c1)c(=O)n(C)c(=O)n2C,x,x,7%,x
CCOc1ccc(NC(=O)CN2C(=O)NC3(CCCC3)C2=O)cc1S(=O)(=O)N1CCCCC1,-5%,-8%,-1%,-21%
O=C(/C=C\c1ccco1)NC(=S)Nc1ccccc1O,-3%,85%,8.9µM*,80%
COc1ccc(/C(C)=N/NC(=O)c2ccc(CSc3nncn3C)cc2)cc1,0%,4.1µM*,4%,u
COC(=O)c1ccc(C2C(C#N)=C(C)NC3=C2C(=O)CC(C)(C)C3)cc1 (configuration not stated),-1%,9.3µM*,5%,8%
CN1C(=O)C(C)(C)c2cc(S(=O)(=O)N3CCCC3C(=O)Nc3ccc(F)cc3)ccc21 (configuration not stated),x,x,3%,x
Nc1nc(COC(=O)CCC(=O)c2ccccc2)nc(Nc2ccccc2)n1,-2%,u,u,-6%
SMILES,SARS PLP yeast,Pf growth 96h,Sm TGR block,Pf growth 48h
S=C1Nc2ccccc2Sc2ccc(Cl)cc21,17%,u,2%,u
Cc1ccc(S(=O)(=O)N/N=C/c2cc(Br)ccc2O)cc1,-4%,38%,1%,33%
CC(C)(C)N(NC(=O)Nc1ccc(Cl)c(Cl)c1)C(=O)c1ccccc1,0%,u,-26%,12µM*
CSCCC(NC(=O)c1ccccc1Br)C(=O)NNC(=O)c1ccco1 (configuration not stated),-1%,0%,-5%,0%
CCOC(=O)c1ccc(NC(=O)CSc2ccc3ccccc3n2)cc1,x,x,8%,x
C=CC[C@H](CC(=O)N[C@H](CO)Cc1ccccc1)C(=O)N[C@H](COC(=O)[C@H](CC=C)CC(=O)OC(C)(C)C)Cc1c[nH]c2ccccc12,2%,x,x,x
Cn1c(=O)c(=O)n(C)c2cc(S(=O)(=O)CCC(=O)NCc3ccccc3)ccc21,7%,u,1%,9%
Cc1c(C)c2c(OCC(=O)Nc3cccnc3)cc3c(c2oc1=O)CCC(C)(C)O3,-1%,4.1µM*,-4%,u
COc1ccc(C(=O)OCCOc2cccc(Cl)c2)cc1S(=O)(=O)N1CCOCC1,2%,31%,-8%,0%
COc1ccc(-c2nc(S(=O)(=O)c3ccc(Cl)cc3)c(N3CCCCCC3)o2)cc1,x,x,22µM*,x
CCOc1ccc(CNC(=O)CCC(=O)n2ncc3ccc(Cl)cc32)cc1,-1%,u,0%,-2%
O=S1(=O)N=C(N/N=C/c2cccs2)c2ccccc21,-3%,13µM*,0%,u
CC(=O)CCc1ccccc1,3%,23%,0%,u
COc1ccc(/C=c2\s/c(=C\C(=O)C(C)(C)C)[nH]c2=O)cc1O,-1%,4.1µM*,-4%,u
Oc1c(Br)cc(Br)cc1C=Nc1cccnc1,-2%,90%,u,u
COc1cc(C(Nc2ccc(S(=O)(=O)NCC3CCCO3)cc2)C(=O)NC(C)(C)C)cc(OC)c1OC (configuration not stated),-3%,u,-5%,2.1µM*
Cc1noc(NS(=O)(=O)c2ccc(NC(=O)/C=C/c3ccc(C(C)C)cc3)cc2)c1C,-2%,10µM*,5%,33%
CCOc1ccc(N2C(=O)S/C(=C\c3cccn3C)C2=O)cc1,1%,2.9µM*,0%,3.3µM*
N#C/C(C(=O)NCc1ccco1)=C1/SC=C(c2ccccc2)N1c1ccccc1,7%,5.2µM*,-22%,0%
O=C(O)CC1CCC(=C(Cl)Cl)C1 (configuration not stated),3%,12µM*,u,-1%
